Bioassay records deposited in PubChem by National Center for Advancing Translational Sciences (NCATS).
HEK cytotox – kills HEK 293 cells. HEK 293 viability, ATP luminescence (CellTiter-Glo), 48-72 h. Potency, µM (titrated, usually from 115 µM), actives largely listed as inhibitors. actives 6.6% (n = 94,000); note: nearly all actives have a fitted effect of over 60% in size
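Cytotoxicity was scored by loss of ATP-coupled luminescence (CellTiter-Glo) in HEK 293 cells. Compound treatment ran 48 or 72 hr at 37 degree Celsius, 5% CO2, 95% humidity.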
NIH3T3 tox – kills NIH 3T3 cells; NIH 3T3 viability, CellTiter-Glo ATP luminescence, 48-72 h; Potency, µM (titrated, usually from 96.7 µM), actives largely listed as inhibitors; actives 4.3% (n = 94,000); AID 1345082; note: nearly all actives have a fitted effect of over 55% in size
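NIH 3T3 cells at 400 cells/well received 23 nL of compound by pintool and were incubated 48 or 72 h at 37 °C. Viability was read as ATP-coupled CellTiter-Glo luminescence.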
NPR1 antag – blocks ANP-stimulated signaling of human Npr1 receptor | HEK293 hNpr1 GloSensor cGMP, ANP-stimulated luminescence | P16066 | actives 1.6% (n = 76,000) | Potency, µM (top dose mostly 46.3 µM), usual class: inhibitors | AID 1347048; calls by dose curve; note: nearly all actives have a fitted effect of over 60% in size
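Compound pre-incubated 30 min at room temperature on GloSensor-loaded HEK293 cells stably carrying hNpr1 and the pGS-40F cGMP biosensor. Stimulation uses hNppA at 0.1 nM final; luminescence is taken at baseline and 20 min post-agonist.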
GPT2 inh – blocks human glutamate pyruvate transaminase 2; Recombinant GPT2, coupled pyruvate oxidase/HRP Amplex Red fluorescence; Potency, µM (highest dose often 57.7 µM), most hits filed as inhibitors; actives 0.25% (n = 100,000); note: nearly all actives have a fitted effect of over 60% in size
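Recombinant GPT2 (10ng/uL) with 250uM a-KG and 2mM L-alanine, 30 min at room temperature, in HEPES pH 7.5 buffer. Pyruvate detected by pyruvate oxidase/HRP/Amplex Red fluorescence after 30 min in the dark; AOA (50uM) as positive control.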
FLuc inh – inhibitors of firefly (Photinus pyralis) luciferase | P08659 | purified P. pyralis luciferase, luminescence, biochemical | Potency, µM (series often up to 115 µM), usual class: inhibitors | actives 2.5% (n = 76,000) | AID 1347043; note: nearly all actives have a fitted effect of over 65% in size
Target sequence (P08659 whole entry, looked up): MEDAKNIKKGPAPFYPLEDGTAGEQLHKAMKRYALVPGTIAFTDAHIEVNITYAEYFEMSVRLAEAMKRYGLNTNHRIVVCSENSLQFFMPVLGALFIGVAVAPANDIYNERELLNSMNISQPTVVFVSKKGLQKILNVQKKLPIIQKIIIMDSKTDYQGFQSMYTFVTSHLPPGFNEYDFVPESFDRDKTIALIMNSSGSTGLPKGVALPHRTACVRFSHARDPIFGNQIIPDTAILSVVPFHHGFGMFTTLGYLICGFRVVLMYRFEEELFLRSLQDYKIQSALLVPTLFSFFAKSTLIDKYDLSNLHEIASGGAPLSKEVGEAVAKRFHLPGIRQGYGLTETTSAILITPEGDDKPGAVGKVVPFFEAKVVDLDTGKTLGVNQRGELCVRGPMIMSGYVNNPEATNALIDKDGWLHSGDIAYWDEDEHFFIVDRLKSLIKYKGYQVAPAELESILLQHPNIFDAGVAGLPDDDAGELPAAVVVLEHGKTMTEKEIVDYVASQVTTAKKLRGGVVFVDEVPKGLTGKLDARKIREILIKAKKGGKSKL
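Inhibitors were tested against purified firefly luciferase in a biochemical, low-substrate format (both substrates at 10uM) and luminescence measured with a CCD imager.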
NPR1 antag cnf – hNpr1 antagonism, confirmation assay. HEK293 hNpr1 cGMP GloSensor luminescence, ANP-stimulated. Potency, µM (top dose mostly 57.6 µM), usual class: inhibitors. shares compounds with NPR1 antag. actives 76% (n = 1,400). AID 1347044; calls by dose curve; note: nearly all actives have a fitted effect of over 70% in size
NPR2 antag – hNpr2 antagonism, selectivity versus Npr1. HEK293 hNpr2 GloSensor cGMP luminescence, CNP-stimulated. AID 1347046. actives 67% (n = 1,400). shares compounds with NPR1 antag. Potency, µM (top dose mostly 57.6 µM), most hits filed as inhibitors; calls by dose curve; note: nearly all actives have a fitted effect of over 70% in size
FLuc counter – FLuc enzyme inhibition, Npr1 counter-screen; shares compounds with NPR1 antag; purified FLuc enzyme, luminescence, Km substrate; Potency, µM (top dose mostly 57.6 µM), usual class: inhibitors; actives 0.7% (n = 1,400)
GloSensor cGMP – reduces cGMP signal in GloSensor control cells; Potency, µM (series often up to 57.6 µM), actives largely listed as inhibitors; actives 69% (n = 1,400); shares compounds with NPR1 antag; HEK293 GloSensor cGMP, SNP-stimulated, luminescence; calls by dose curve; note: nearly all actives have a fitted effect of over 70% in size
Hits are given with their value; i = inactive; ? = inconclusive; nt = not tested or not shown. Compounds with a hit are over-represented: about 10% of the library has one in this group of screens. Unless noted, calls come from the whole dose curve; as a rule, active = well fitted curve in the direction sought with a large enough effect; inconclusive = small, poorly fitted or top-dose-only effect, or another doubt; inactive = no such curve, though single readings can be large; an effect the other way counts as inactive or inconclusive.

SMILES | HEK cytotox | NIH3T3 tox | NPR1 antag | GPT2 inh | FLuc inh | NPR1 antag cnf | NPR2 antag | FLuc counter | GloSensor cGMP
COc1ccc(CC(=O)NC2CCN(c3cc(-c4ccc(Cl)cc4)[nH]n3)C2)cc1OC (stereo not given) | ? | ? | 10µM | ? | i | 19µM | 22µM | i | 11µM
O=C(Nc1nccs1)[C@@H]1C[C@@H](c2ccc(F)cc2)N(CCOc2ccccc2)C1 | ? | ? | ? | ? | i | 35µM | ? | i | ?
CS(=O)(=O)N1CCC(NC(=O)c2[nH]ncc2NC(=O)c2c(Cl)cccc2Cl)CC1 | nt | nt | nt | i | nt | nt | nt | nt | nt
COc1ccc(NC(=O)N2CCCC(c3noc(COc4ccccc4)n3)C2)c(C)c1 (stereo not given) | ? | i | ? | ? | i | 24µM | ? | i | 22µM
COc1ccc(-c2cc(N3CCC(NC(=O)c4ccc(C)cc4)C3)n[nH]2)cc1 (stereo not given) | ? | ? | i | ? | i | nt | nt | nt | nt
O=C(Nc1ccc(Oc2ccccc2)cc1)O[C@@H]1CO[C@H]2[C@@H]1OC[C@@H]2NS(=O)(=O)c1ccc(Cl)cc1 | 35.5µM | 31.6µM | ? | i | i | 10.9µM | 12.2µM | i | 9.68µM
O=C(O)CC1CCCCN(Cc2ccccc2)C1=O (stereo not given) | i | i | i | i | i | nt | nt | nt | nt
Cc1ccc(C(=O)N2CCC(Cc3nc(-c4ccccc4)no3)CC2)c(C)c1 | 50.1µM | ? | 6.31µM | i | i | 3.85µM | 5.44µM | i | 3.85µM
COCCN1CCOc2nc(-c3cc(F)ccc3OC)ncc2C1=O | ? | ? | i | i | i | nt | nt | nt | nt
COc1ccc2[nH]cc(CCNC(=O)CCC[C@H]3NC[C@@H]4C[C@H]3CN(Cc3ccccc3)C4)c2c1 | i | i | i | ? | i | nt | nt | nt | nt
O=C(c1ccc(F)cc1Cl)N1CCC(n2cc(-c3nc(C4CC4)no3)nn2)C1 (stereo not given) | ? | ? | 16µM | i | i | 27µM | ? | i | ?
COc1ccccc1-c1noc(CCCC(=O)N2CCc3nc[nH]c3C2)n1 | i | i | i | i | i | nt | nt | nt | nt
Cc1ccc(NS(=O)(=O)c2ccccc2)c(=O)n1CC(=O)NC(C)c1ccccc1 (stereo not given) | i | i | i | i | i | nt | nt | nt | nt
O=S(=O)(N[C@H]1CO[C@H]2[C@@H]1OC[C@@H]2Nc1nccc(-c2ccc3c(c2)OCO3)n1)c1ccc2ccccc2c1 | ? | i | 13µM | i | i | 24µM | ? | i | ?
COc1ccccc1-c1cc2c(ccn2CC2CCN([S+](C)(=O)[O-])CC2)c(N2CCOCC2)n1 | ? | ? | i | i | i | nt | nt | nt | nt
CN(Cc1cccnc1)c1nc2c(c(=O)[nH]1)CCN(Cc1ccc(Cl)cc1F)CC2 | ? | ? | 11µM | ? | i | 15µM | 17µM | i | 9.7µM
O=C(CCn1cc(Cl)cn1)N1CCOC(c2ccc(Cl)cc2)C1 (stereo not given) | 79.4µM | i | ? | i | i | ? | ? | i | i
OCC1(Cc2ccc(Cl)cc2)CCNCC1 | i | i | i | i | i | nt | nt | nt | nt
COc1cccc(NC(=O)CCC2CCN(C(=O)c3cnc(C)[nH]c3=O)CC2)c1 | i | i | i | i | i | nt | nt | nt | nt
COc1cccc(CC(=O)N2CCOCCNC(=O)[C@@H]3CCCC[C@@H]32)c1 | i | i | i | i | i | nt | nt | nt | nt
COc1ccc(-c2noc(CC3CCN(C(=O)c4cc(Cl)ccc4OC)CC3)n2)cc1 | 31.6µM | ? | i | i | i | 21.7µM | 24.3µM | i | 21.7µM
Cc1cccc(N2Cc3c(NCCCO)ncnc3N(C)CC2=O)c1 | i | i | nt | i | nt | nt | nt | nt | nt
COc1cccc(-c2cc(C3CCN(C(=O)c4ccccc4Br)CC3)[nH]n2)c1 | 28µM | ? | 18µM | i | i | 24µM | 24µM | i | 22µM
CC1(COc2ccccc2)COc2ccc(C(=O)NCc3cccnc3)cc2N1 (stereo not given) | ? | ? | i | i | i | nt | nt | nt | nt
CC(=O)N1CCN(C(=O)c2ccc3oc(-c4cccc(C)n4)nc3c2)CC1 | i | i | nt | i | nt | nt | nt | nt | nt
SMILES | HEK cytotox | NIH3T3 tox | NPR1 antag | GPT2 inh | FLuc inh | NPR1 antag cnf | NPR2 antag | FLuc counter | GloSensor cGMP
COC(=O)c1cccc(NC(=S)N[C@H]2CO[C@H]3[C@@H]2OC[C@@H]3n2cc(-c3ccccc3)nn2)c1 | ? | ? | 11µM | i | i | 12µM | 17µM | i | 12µM
COc1ncccc1-c1nccc2c(=O)cc(N(C)C3CCOCC3)oc12 | i | ? | i | i | i | nt | nt | nt | nt
Cn1ccc(NC(=O)c2ccc3c(c2)NC(C)(CCCCc2ccccc2)CO3)n1 (stereo not given) | 45µM | 40µM | 10µM | i | i | 14µM | 20µM | i | 13µM
O=C(O)c1ccc(-n2nc(-c3ccccc3O)nc2-c2ccccc2O)cc1 | nt | nt | nt | i | nt | nt | nt | nt | nt
O=C(NC1CCN(c2cc(-c3ccc(F)cc3)[nH]n2)CC1)c1ccc(F)c(Cl)c1 | ? | 32µM | ? | i | i | 24µM | ? | i | ?
O=C(NCc1cccnc1)[C@@H]1C[C@@H](c2ccc(F)cc2)N(Cc2ccccc2)C1 | ? | ? | i | i | i | nt | nt | nt | nt
O=C(Nc1ccc2c(c1)OCCO2)N1CCC(CCc2nc(C3CCOCC3)no2)CC1 | ? | ? | nt | i | nt | nt | nt | nt | nt
CC(C)CC(=O)N1CCCCCNC(=O)CC1c1ccccc1 (stereo not given) | i | i | i | i | i | nt | nt | nt | nt
Cc1cccc(CNCc2ccccc2OCC(O)CN2CCSCC2)c1 (stereo not given) | ? | ? | ? | i | i | nt | nt | nt | nt
CCn1cc(C(=O)N2CCn3nc(C(=O)Nc4ccccc4)cc3C2)c(C)n1 | ? | i | i | i | i | nt | nt | nt | nt
O=C(NCc1ccccc1)c1nc2c(o1)CCN(Cc1ccc(F)c(Cl)c1)CC2 | ? | 44.7µM | 22.4µM | i | i | 28µM | 28µM | i | 19.8µM
CC(=O)NCCC(=O)N1Cc2ccccc2CC2(CCCN2CC2CCCCC2)C1 (stereo not given) | i | i | nt | ? | nt | nt | nt | nt | nt
